# Paper PMC7862700, “An all-to-all approach to the identification of sequence-specific readers for epigenetic DNA modifications on cytosine”
# Experiments:
# Test in all cases: DAPPL (digital affinity profiling via proximity ligation, sequencing); 10 mM Tris-HCl pH 7.5, 50 mM NaCl, 1 mM DTT, 4% glycerol, room temperature, 30 min; GST-TFs on glutathione beads, 16-mer random dsDNA library, 0.1% formaldehyde crosslink after washing; high values mean tight binding
# FEV = molecular target: T1, FEV (Homo sapiens, UniProt Q99581 1-238); details: protein: recombinant; tags: N-terminal GST; dsDNA, one strand shown
# T1 sequence: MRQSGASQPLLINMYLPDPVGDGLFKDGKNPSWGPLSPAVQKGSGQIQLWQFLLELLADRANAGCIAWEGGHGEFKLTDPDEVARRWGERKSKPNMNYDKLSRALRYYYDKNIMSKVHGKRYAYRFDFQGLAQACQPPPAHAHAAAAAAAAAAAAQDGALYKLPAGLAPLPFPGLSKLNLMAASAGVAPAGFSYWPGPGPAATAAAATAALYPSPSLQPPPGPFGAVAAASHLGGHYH
# How it was run: (§1)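 A tag-only sample was pooled with DNA-barcoded human transcription factors that had been expressed in yeast as GST fusions and captured on glutathione beads. The pools were incubated for 30 min at room temperature with 200 nmole of a random double-stranded 16-mer DNA library in Tris/NaCl/DTT/glycerol buffer, then washed, crosslinked with 0.1% formaldehyde, proximity-ligated (BsaI/T4 ligase, 1 h, 37 °C), PCR-amplified and sequenced on an Illumina NextSeq500. Binding signal is each hexamer's read frequency for a factor divided by its frequency for the tag-only sample.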
# ETV5 = ETV5 (Homo sapiens, UniProt P41161 1-510); details: protein: recombinant; tags: N-terminal GST; dsDNA, one strand shown
# Chain of ETV5 (P41161 whole entry): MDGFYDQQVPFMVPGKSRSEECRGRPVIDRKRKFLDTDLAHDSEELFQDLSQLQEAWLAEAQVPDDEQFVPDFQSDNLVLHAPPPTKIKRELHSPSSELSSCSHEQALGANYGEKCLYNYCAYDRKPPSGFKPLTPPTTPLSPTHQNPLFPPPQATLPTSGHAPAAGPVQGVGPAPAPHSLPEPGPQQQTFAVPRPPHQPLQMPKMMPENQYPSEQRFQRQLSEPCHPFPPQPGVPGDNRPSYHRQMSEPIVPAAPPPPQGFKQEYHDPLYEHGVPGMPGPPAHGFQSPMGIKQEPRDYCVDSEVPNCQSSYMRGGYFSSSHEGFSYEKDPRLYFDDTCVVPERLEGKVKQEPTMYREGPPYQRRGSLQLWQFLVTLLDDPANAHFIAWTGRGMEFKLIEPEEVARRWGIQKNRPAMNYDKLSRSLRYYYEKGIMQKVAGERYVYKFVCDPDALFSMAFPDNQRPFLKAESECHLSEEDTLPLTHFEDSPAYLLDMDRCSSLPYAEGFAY
# How it was run: as §1
# HSF1 = HSF1 (Homo sapiens, UniProt Q00613 1-529); details: protein: recombinant; tags: N-terminal GST; chain copies: 3; dsDNA, one strand shown
# Chain of HSF1 (Q00613 whole entry): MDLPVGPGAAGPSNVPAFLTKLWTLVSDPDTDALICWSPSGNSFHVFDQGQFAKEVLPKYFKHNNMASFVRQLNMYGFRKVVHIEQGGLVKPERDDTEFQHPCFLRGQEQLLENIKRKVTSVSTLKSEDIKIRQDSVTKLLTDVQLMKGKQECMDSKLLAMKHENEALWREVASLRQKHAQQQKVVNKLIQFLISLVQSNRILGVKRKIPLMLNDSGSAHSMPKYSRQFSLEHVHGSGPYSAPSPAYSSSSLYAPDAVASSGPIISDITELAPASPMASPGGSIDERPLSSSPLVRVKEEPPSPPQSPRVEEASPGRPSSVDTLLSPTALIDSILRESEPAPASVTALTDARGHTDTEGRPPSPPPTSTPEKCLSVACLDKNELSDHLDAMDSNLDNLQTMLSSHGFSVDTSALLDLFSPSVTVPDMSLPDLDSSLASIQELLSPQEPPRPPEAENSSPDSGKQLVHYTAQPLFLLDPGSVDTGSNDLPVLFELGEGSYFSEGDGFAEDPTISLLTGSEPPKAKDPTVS
# How it was run: as §1
# SPIC = molecular target: T2, SPIC (Homo sapiens, UniProt Q8N5J4 1-248); details: protein: recombinant; tags: N-terminal GST; dsDNA, one strand shown
# T2 sequence: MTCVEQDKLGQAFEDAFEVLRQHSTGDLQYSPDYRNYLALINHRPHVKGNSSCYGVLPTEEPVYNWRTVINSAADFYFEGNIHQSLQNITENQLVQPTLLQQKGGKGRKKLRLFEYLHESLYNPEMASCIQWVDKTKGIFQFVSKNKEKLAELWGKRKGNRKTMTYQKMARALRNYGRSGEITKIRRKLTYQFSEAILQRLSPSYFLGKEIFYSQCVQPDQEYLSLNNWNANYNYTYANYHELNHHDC
# How it was run: as §1
# ELF4 = ELF4 (Homo sapiens, UniProt Q99607 1-663); details: protein: recombinant; tags: N-terminal GST; dsDNA, one strand shown
# Chain of ELF4 (Q99607 whole entry): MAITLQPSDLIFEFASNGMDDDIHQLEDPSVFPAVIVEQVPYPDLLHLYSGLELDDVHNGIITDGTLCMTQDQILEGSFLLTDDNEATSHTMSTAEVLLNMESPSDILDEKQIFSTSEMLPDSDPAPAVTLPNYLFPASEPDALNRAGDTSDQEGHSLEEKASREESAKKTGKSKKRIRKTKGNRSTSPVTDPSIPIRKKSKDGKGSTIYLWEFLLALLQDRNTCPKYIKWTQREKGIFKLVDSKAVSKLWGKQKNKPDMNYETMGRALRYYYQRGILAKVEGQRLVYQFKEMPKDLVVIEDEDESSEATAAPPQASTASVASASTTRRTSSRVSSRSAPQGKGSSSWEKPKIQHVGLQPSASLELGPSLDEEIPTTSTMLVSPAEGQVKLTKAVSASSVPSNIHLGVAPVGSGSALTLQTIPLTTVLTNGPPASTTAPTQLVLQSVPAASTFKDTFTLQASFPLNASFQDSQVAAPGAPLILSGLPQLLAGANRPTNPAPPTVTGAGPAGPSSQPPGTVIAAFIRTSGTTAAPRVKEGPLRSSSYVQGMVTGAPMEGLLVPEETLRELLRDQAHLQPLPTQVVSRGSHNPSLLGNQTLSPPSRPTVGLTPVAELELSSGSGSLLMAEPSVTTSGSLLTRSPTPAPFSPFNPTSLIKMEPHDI
# How it was run: as §1
# ELK4 = molecular target: T3, ELK4 (Homo sapiens, UniProt P28324-2 1-405); details: protein: recombinant; tags: N-terminal GST; dsDNA, one strand shown
# T3 sequence: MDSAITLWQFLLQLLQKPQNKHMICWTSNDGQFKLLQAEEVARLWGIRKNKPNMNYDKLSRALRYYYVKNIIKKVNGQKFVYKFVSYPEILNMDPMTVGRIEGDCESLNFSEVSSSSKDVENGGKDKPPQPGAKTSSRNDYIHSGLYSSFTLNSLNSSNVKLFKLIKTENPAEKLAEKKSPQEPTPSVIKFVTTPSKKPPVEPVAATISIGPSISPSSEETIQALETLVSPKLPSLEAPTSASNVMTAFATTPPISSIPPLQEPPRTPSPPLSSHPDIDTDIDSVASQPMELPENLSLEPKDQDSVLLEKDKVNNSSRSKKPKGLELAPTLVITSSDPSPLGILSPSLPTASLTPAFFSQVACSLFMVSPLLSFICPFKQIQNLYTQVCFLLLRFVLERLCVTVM
# How it was run: as §1
# ETV2 = molecular target: T4, ETV2 (Homo sapiens, UniProt O00321 1-342); details: protein: recombinant; tags: N-terminal GST; dsDNA, one strand shown
# T4 sequence: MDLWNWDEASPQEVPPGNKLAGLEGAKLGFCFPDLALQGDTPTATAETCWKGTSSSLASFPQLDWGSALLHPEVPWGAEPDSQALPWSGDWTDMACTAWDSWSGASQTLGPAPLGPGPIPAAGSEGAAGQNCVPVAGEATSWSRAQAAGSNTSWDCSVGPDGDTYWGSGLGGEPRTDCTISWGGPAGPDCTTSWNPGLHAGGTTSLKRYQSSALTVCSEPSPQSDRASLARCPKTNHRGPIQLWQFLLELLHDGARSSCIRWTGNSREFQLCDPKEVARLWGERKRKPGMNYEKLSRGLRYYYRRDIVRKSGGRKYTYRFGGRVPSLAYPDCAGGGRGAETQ
# How it was run: as §1
# ELF3 = molecular target: T5, ELF3 (Homo sapiens, UniProt P78545 1-371); details: protein: recombinant; tags: N-terminal GST; dsDNA, one strand shown
# T5 sequence: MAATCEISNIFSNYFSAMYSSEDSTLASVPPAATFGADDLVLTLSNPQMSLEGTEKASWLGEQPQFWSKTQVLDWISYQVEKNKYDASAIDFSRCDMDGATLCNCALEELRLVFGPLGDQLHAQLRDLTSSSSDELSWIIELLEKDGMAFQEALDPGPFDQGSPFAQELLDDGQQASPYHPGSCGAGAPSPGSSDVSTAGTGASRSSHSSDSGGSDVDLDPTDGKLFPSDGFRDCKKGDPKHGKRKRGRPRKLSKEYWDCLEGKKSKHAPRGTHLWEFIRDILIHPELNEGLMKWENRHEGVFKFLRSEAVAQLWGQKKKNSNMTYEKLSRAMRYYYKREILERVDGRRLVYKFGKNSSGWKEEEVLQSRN
# How it was run: as §1
# CRX = CRX (Homo sapiens, UniProt O43186 1-299); details: protein: recombinant; tags: N-terminal GST; dsDNA, one strand shown
# Chain of CRX (O43186 whole entry): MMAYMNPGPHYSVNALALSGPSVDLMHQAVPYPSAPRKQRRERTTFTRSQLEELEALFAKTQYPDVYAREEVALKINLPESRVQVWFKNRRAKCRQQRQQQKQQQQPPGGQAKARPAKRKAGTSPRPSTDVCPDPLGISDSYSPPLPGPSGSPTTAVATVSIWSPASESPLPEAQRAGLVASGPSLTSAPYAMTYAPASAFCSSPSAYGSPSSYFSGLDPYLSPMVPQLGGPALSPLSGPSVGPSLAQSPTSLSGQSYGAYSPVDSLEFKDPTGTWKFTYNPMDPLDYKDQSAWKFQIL
# How it was run: as §1
# ETV1 = ETV1 (Homo sapiens, UniProt P50549 1-477); details: protein: recombinant; tags: N-terminal GST; dsDNA, one strand shown
# Chain of ETV1 (P50549 whole entry): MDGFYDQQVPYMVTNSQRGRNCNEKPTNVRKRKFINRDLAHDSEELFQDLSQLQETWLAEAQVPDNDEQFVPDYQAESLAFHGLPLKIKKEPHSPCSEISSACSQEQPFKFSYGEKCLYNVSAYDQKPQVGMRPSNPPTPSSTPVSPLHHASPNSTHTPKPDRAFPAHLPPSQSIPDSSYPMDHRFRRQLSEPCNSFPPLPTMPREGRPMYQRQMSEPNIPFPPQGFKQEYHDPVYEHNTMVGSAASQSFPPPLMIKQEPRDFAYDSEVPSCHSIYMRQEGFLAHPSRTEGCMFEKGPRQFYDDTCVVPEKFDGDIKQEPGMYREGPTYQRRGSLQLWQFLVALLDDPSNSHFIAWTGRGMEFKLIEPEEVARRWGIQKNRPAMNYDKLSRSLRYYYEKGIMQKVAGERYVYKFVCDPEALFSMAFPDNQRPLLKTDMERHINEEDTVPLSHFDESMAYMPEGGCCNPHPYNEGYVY
# How it was run: as §1
sequence,measurement,setting,value
ATTCAC,binding signal,FEV,"1.23 fold enrichment (6-mer frequency, TF over GST control)"
same,binding signal,ETV5,"1.21 fold enrichment (6-mer frequency, TF over GST control)"
same,binding signal,HSF1,"1.13 fold enrichment (6-mer frequency, TF over GST control)"
same,binding signal,SPIC,"1.1 fold enrichment (6-mer frequency, TF over GST control)"
same,binding signal,ELF4,"1.31 fold enrichment (6-mer frequency, TF over GST control)"
same,binding signal,ELK4,"1.35 fold enrichment (6-mer frequency, TF over GST control)"
same,binding signal,ETV2,"1.21 fold enrichment (6-mer frequency, TF over GST control)"
same,binding signal,ELF3,"1.27 fold enrichment (6-mer frequency, TF over GST control)"
same,binding signal,CRX,"1.14 fold enrichment (6-mer frequency, TF over GST control)"
same,binding signal,ETV1,"1.29 fold enrichment (6-mer frequency, TF over GST control)"
